This passage reports outcome and AC50 results from PubChem BioAssay (EPA / NIEHS).

Assay [1] concerns the target human RAR-related Orphan Receptor gamma (RORg), RORC (gene 6097) (UniProt P51449). The experiment in a line: ATG_RORg_TRANS: Attagene TRANS-FACTORIAL HepG2 Assay for human RAR-related Orphan Receptor gamma (RORg) (AID 2283011; active means hit-call score of the fitted dose curve at least 0.9, where 1 is the maximum). A digest of the protocol:
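Reporter transcripts from a transfected RORg-GAL4 chimera in HepG2 cells were quantified 24 h after dosing by RT-PCR, 6-FAM labelling, HpaI digestion and capillary electrophoresis; increases over DMSO baseline were fitted.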

In assay [2] the target is Retinoic acid receptor RXR-alpha (Homo sapiens) (UniProt P19793). The experiment in a line: ATG_RXRa_TRANS: Attagene TRANS-FACTORIAL HepG2 Assay for human Retinoid X Receptor alpha (RXRa) (AID 2283012; active means hit-call score of the fitted dose curve at least 0.9, where 1 is the maximum). The essentials:
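Chimeric NR-GAL4 trans-activation in HepG2, 24 h treatment; reporter transcripts quantified by fluorescence on capillary electrophoresis, analysed for upward change from DMSO.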

Assay [3] concerns the target human Retinoid X Receptor beta (RXRb), RXRB (gene 6257) (UniProt P28702). The experiment in a line: ATG_RXRb_TRANS: Attagene TRANS-FACTORIAL HepG2 Assay for human Retinoid X Receptor beta (RXRb) (AID 2283013; active means hit-call score of the fitted dose curve at least 0.9, where 1 is the maximum). A digest of the protocol: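 After a 24 h incubation with test chemical, transfected HepG2 cells carrying NR-Gal4 fusions and GAL4-UAS reporter transcription units yield RNA whose reporter cDNA is FAM-labelled, HpaI-cut and sized by capillary electrophoresis; increases over DMSO are scored.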

The target of assay [4] is human Thyroid Receptor alpha (THRa1), THRA (gene 7067) (UniProt P10827). The experiment in a line: ATG_THRa1_TRANS: Attagene TRANS-FACTORIAL HepG2 Assay for human Thyroid Receptor alpha (THRa1) (AID 2283014; active means hit-call score of the fitted dose curve at least 0.9, where 1 is the maximum). The essentials: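 Transcripts from GAL4-UAS-driven reporters, measured after 24 h compound exposure by RT-PCR plus capillary electrophoresis of 6-FAM-labeled fragments, were fitted for gain of signal relative to DMSO. Cells: transiently transfected HepG2 expressing NR-Gal4 chimeras.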

Read-out in assay [5]: E-selectin (Homo sapiens) (UniProt P16581)
The experiment in a line: BSK_3C_Eselectin: BioMAP Diversity Plus: 3C Assay for Eselectin Biomarker Activity (AID 2283015).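 On outcome: cell surface E-selectin protein quantified by ELISA 24 h after dosing.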 The note with it: primary human endothelial cells (HUVEC); actives raise or lower the signal. A digest of the protocol:
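E-selectin ELISA readout, fitted bidirectionally relative to DMSO, taken 24 h post-dosing in HUVEC cultures of the 3C system. Overt cytotoxicity tracked with sulforhodamine B staining of parallel wells.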

Read-out in assay [6]: Interleukin-1 alpha (IL1a), IL1A (gene 3552)
Put plainly: BSK_BE3C_IL1a: BioMAP Diversity Plus: BE3C Assay for Interleukin-1 alpha (IL1a) Biomarker Activity (AID 2283016). The note with it: primary human bronchial epithelial cells; actives raise or lower the signal. A digest of the protocol:
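Measured in human lung primary bronchial epithelial cells: IL-1a by ELISA at 24 h after dosing, with bidirectional fitting against DMSO.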

Read-out in assay [7]: Monocyte Chemoattractant Protein-1 (MCP1), CCL2 (gene 6347)
Put plainly: BSK_3C_MCP1: BioMAP Diversity Plus: 3C Assay for Monocyte Chemoattractant Protein-1 (MCP1) Biomarker Activity (AID 2283017). The note with it: primary human endothelial cells (HUVEC); actives raise or lower the signal. A digest of the protocol:
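MCP-1 was measured by ELISA 24 h after dosing in primary HUVEC 3C cultures and fitted in both directions relative to DMSO; cytotoxicity was checked by SRB total-protein staining in parallel wells.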

Read-out in assay [8]: Monocyte Chemoattractant Protein-1 (MCP1), CCL2 (gene 6347)
Put plainly: BSK_4H_MCP1: BioMAP Diversity Plus: 4H Assay for Monocyte Chemoattractant Protein-1 (MCP1) Biomarker Activity (AID 2283018). The note with it: primary human endothelial cells (HUVEC); actives raise or lower the signal. The essentials: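 Primary human umbilical vein endothelium is exposed to chemical for 24 h before MCP-1 is assayed by ELISA. Concentration-response fitted bidirectionally relative to DMSO.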

Read-out in assay [9]: Human Leukocyte Antigen - DR isotype (HLADR), HLA-DRA (gene 3122)
Put plainly: BSK_3C_HLADR: BioMAP Diversity Plus: 3C Assay for Human Leukocyte Antigen - DR isotype (HLADR) Biomarker Activity (AID 2283019).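 On outcome: ELISA of cell-surface HLA-DR on HUVEC 24 h after dosing.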 The note with it: primary human endothelial cells (HUVEC); actives raise or lower the signal. The essentials: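 Bidirectional fitting against DMSO was applied to the HLA-DR ELISA signal from human umbilical vein endothelial cells, 24 h post-dose. Cytotoxicity came from parallel SRB total-protein staining; 3C proliferation was counted by SRB at 48 h.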

Read-out in assay [10]: Interleukin-8 (IL8), CXCL8 (gene 3576)
The experiment in a line: BSK_3C_IL8: BioMAP Diversity Plus: 3C Assay for Interleukin-8 (IL8) Biomarker Activity (AID 2283020). The note with it: primary human endothelial cells (HUVEC); actives raise or lower the signal. The essentials:
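Using DMSO-treated wells as the baseline, bidirectional curve fitting was applied to ELISA-measured IL-8 from human umbilical vein endothelial cultures sampled 24 h after compound addition.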

Each structure is given as a SMILES string. Where “and” joins values, the source holds several entries; their conditions need not be identical. Equal values may be shown once. Results filed as inconclusive are left out. The source holds several records for some structures; these can differ, active in one and inactive in another. Calls of active or inactive are those of the source. How the source made its calls, unless noted: active means hit-call score of the fitted dose curve at least 0.9, where 1 is the maximum; inactive means score below 0.9.

Sequence of human Thyroid Receptor alpha (THRa1), THRA (gene 7067) (P10827 whole entry, looked up, the tested form may be a part): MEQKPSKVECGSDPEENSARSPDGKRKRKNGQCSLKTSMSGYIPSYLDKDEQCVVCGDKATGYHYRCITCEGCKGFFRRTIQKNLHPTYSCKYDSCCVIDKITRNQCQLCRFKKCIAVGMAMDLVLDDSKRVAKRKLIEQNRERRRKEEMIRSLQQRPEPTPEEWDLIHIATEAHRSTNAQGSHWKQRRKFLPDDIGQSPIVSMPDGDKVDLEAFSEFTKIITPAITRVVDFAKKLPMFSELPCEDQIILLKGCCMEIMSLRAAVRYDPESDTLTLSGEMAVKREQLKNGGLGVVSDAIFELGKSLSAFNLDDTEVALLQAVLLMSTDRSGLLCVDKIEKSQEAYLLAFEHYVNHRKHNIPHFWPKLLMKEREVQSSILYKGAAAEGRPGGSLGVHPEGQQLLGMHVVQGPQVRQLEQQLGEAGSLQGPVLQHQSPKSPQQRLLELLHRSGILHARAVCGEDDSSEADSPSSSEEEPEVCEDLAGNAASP
Sequence of human Retinoid X Receptor beta (RXRb), RXRB (gene 6257) (P28702 whole entry, looked up, the tested form may be a part): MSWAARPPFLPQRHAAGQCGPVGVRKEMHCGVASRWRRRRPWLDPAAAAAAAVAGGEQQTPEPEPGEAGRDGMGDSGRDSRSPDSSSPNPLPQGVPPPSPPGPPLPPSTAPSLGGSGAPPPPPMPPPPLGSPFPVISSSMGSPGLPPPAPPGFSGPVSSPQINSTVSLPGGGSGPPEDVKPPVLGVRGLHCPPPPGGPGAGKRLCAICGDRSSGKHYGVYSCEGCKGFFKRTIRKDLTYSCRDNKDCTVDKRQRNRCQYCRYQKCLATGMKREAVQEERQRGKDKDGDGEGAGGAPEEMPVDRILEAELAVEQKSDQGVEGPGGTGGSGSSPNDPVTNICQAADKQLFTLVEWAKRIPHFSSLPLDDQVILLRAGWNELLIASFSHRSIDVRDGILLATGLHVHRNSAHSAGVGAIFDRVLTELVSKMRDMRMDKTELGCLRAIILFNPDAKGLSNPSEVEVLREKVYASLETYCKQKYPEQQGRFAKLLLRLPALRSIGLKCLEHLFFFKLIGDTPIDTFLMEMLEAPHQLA
Sequence of E-selectin (Homo sapiens) (P16581 whole entry, looked up): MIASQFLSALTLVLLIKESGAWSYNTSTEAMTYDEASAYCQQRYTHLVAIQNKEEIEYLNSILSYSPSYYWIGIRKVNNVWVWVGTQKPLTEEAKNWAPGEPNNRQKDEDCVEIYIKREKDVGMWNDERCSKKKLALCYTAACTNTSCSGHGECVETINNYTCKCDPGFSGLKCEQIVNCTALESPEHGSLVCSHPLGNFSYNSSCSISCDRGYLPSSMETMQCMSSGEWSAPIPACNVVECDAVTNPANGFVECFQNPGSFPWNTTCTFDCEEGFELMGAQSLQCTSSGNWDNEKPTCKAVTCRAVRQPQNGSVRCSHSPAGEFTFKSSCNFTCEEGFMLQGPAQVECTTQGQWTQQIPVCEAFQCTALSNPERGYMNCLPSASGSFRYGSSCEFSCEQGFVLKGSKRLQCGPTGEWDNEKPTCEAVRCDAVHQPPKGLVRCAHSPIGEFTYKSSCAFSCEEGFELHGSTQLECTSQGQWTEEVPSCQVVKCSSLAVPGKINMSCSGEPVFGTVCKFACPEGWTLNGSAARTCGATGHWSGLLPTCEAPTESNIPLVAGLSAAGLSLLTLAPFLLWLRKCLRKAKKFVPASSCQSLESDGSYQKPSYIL
Sequence of Retinoic acid receptor RXR-alpha (Homo sapiens) (P19793 whole entry, looked up, the tested form may be a part): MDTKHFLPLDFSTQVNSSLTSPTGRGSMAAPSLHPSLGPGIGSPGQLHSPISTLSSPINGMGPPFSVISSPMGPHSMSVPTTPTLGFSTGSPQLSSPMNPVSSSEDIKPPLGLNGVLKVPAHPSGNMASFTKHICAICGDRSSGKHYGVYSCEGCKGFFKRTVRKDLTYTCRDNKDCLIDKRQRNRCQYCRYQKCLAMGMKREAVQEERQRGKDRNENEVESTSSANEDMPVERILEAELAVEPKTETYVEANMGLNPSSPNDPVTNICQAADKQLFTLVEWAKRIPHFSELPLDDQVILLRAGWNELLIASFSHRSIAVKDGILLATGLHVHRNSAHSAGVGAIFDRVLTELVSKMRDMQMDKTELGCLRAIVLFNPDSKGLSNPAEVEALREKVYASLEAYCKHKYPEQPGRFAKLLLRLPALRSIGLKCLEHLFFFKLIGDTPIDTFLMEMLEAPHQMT
Sequence of human RAR-related Orphan Receptor gamma (RORg), RORC (gene 6097) (P51449 whole entry, looked up, the tested form may be a part): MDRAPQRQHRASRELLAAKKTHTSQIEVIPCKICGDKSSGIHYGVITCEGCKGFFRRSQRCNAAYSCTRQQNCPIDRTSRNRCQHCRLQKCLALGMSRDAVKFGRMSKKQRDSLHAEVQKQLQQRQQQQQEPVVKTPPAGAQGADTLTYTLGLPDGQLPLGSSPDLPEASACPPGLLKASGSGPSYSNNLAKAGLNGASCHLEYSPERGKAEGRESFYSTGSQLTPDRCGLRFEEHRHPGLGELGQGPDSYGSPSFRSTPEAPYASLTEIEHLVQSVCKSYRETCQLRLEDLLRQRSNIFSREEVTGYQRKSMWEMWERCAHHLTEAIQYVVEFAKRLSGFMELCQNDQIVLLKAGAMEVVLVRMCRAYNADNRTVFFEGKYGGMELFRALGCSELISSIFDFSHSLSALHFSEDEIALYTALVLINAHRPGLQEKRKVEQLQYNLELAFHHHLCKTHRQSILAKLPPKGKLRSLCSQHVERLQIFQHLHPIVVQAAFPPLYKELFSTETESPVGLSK

On to `O=[N+]([O-])c1c(Cl)c(Cl)c(Cl)c(Cl)c1Cl`, for which the compound was classed as inactive in [1], in [2], in [3], in [4], in [5] and in assay [6]. Besides, the outcome in [7], in assay [8] and in [10] was inactive. Moreover, in assay [9], the AC50 was 36.9 µM (active).
Consider `Cc1[nH]c(=O)n(C(C)(C)C)c(=O)c1Cl`, for which the call in assay [1], in assay [4], in assay [5], in [6], in [7] and in assay [8] was inactive. For the same compound, the outcome in assay [10] was inactive. Also, in assay [9], the AC50 is 13.2 µM (active).
As for `O=C1c2ccccc2C(=O)N1SC(Cl)(Cl)Cl`, the compound was classed as inactive in [2], in [3], in [5], in assay [7], in [8] and in [9]. Further, the outcome in assay [10] was inactive. In addition, in [6], the AC50 is 32 µM (active).
With `COC(=O)c1ccccc1CS(=O)(=O)NC(=O)Nc1nc(OC)cc(OC)n1`, the outcome in assay [2], in [3], in [4], in assay [5], in [6] and in assay [7] was inactive. Further, the result in [8], in assay [9] and in assay [10] was inactive.
As for `O=[N+]([O-])/N=C1\NCCN1Cc1ccc(Cl)nc1`, the compound was called inactive in assay [2], in [3], in [4], in assay [5], in assay [6] and in assay [7]. Besides, the outcome in assay [8], in [9] and in assay [10] was inactive.
As for `CNC(=O)/C=C(\C)OP(=O)(OC)OC`, the result in assay [2], in [3], in [5], in assay [6], in [7] and in [8] was inactive. In addition, the outcome in assay [9] and in assay [10] was inactive.
With `Clc1ccccc1-c1nnc(-c2ccccc2Cl)nn1`, the outcome in assay [2], in [3], in assay [4], in assay [5], in assay [6] and in assay [7] was inactive. For the same compound, the outcome in assay [9] and in [10] was inactive. The half-maximal activity concentration (AC50) in [8] is 20 µM (active).
Regarding `C[C@H]1[C@H](c2ccc(Cl)cc2)SC(=O)N1C(=O)NC1CCCCC1`, the call in [3], in [4], in assay [5] and in assay [6] was inactive. Also, the AC50 was 20 µM (active) in assay [7], 8.84 µM (active) in assay [8], 21.8 µM (active) in [9] and 20 µM (active) in assay [10].
For `COc1cc(OC)nc(NC(=O)NS(=O)(=O)c2cc(NC=O)ccc2C(=O)N(C)C)n1`, the compound was called inactive in [2], in [5], in assay [6], in assay [7], in assay [8] and in [9]. The outcome in assay [10] was inactive.
For `COC(=O)c1ccccc1S(=O)(=O)NC(=O)Nc1nc(C)nc(OC)n1`, the call in [2], in assay [3], in assay [4], in assay [5], in assay [6] and in assay [7] was inactive. Besides, the outcome in [8], in assay [9] and in assay [10] was inactive.
`COP(=O)(OC)OC=C(Cl)Cl`: the outcome in assay [6], in [7], in assay [8] and in assay [10] was inactive. Besides, the AC50 in [9] is 20 µM (active).
Regarding `CCCN(CCC)c1c([N+](=O)[O-])cc(C(F)(F)F)cc1[N+](=O)[O-]`, the result in assay [3], in assay [5], in [6], in assay [7], in assay [9] and in assay [10] was inactive. The concentration at half-maximal activity (AC50) in [8] is 24.7 µM (active).
As for `O=S1OCC2C(CO1)C1(Cl)C(Cl)=C(Cl)C2(Cl)C1(Cl)Cl` (stereo unspecified), the compound was classed as inactive in assay [2]. Besides, the AC50 is 34.5 µM (active) in assay [5]; 33.4 µM (active) in assay [6]; 30.3 µM (active) in assay [7]; 26 µM (active) in [8]; 30 µM (active) in [9]; 32.7 µM (active) in assay [10].
With `ClC1C(Cl)C(Cl)C(Cl)C(Cl)C1Cl` (stereo unspecified), the result in assay [2], in assay [3], in [4], in [5], in [6] and in [7] was inactive. Further, the outcome in [8], in assay [9] and in [10] was inactive. The AC50 in assay [3] was 31.1 µM (active) and 26.2 µM (active); in assay [5] it was 20 µM (active) and 25.7 µM (active) and 5.22 µM (active); in assay [9], 28.2 µM (active) and 25.3 µM (active).
